From PubChem BioAssay (NCI)
Compounds without any hit were thinned out: in the full panel of roughly 79,000, 15% have a hit. Activity calls are given as the source filed them. Cut-off read from the data, not from the text of the source: active = growth inhibition above about 70%; inactive = the rest.

How the values were obtained:
[1] = NCI Yeast Anticancer Drug Screen. Data for the rad50 strain (AID 155);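 note: 0% = growth of vehicle-only cultures of the same strain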; details: S. cerevisiae rad50 strain growth inhibition, hits give high values
Summary of the method: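 Yeast carrying a defined DNA repair defect were exposed to test compounds, and growth was compared with vehicle-treated controls to give percent inhibition.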

[2] = NCI Yeast Anticancer Drug Screen. Data for the mec2-1 strain (AID 157); details: S. cerevisiae mec2-1 strain, hits give high values
Summary of the method: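 Yeast mec2-1 mutant treated with compound. Readout: growth inhibition vs vehicle controls.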

[3] = NCI Yeast Anticancer Drug Screen. Data for the sgs1 mgt1 strain (AID 161);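 note: 0% = growth of cultures given vehicle only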; details: S. cerevisiae sgs1 mgt1 strain, hits give high values
Summary of the method: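 Genetically altered yeast, compound exposure, growth inhibition relative to vehicle.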

[4] = NCI Yeast Anticancer Drug Screen. Data for the cln2 rad14 strain (AID 165);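 note: 0% = growth equal to vehicle treated cultures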; details: S. cerevisiae cln2 rad14 strain, hits give high values
Summary of the method: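 cln2 rad14 yeast strain; compound exposure; growth inhibition read vs vehicle controls.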

[5] = NCI Yeast Anticancer Drug Screen. Data for the bub3 strain (AID 167); details: S. cerevisiae bub3 mutant strain, hits give high values
Summary of the method: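 Compounds were applied to a genetically altered yeast strain carrying a cell-cycle control defect. Growth inhibition was scored against vehicle-treated controls.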

[6] = NCI Yeast Anticancer Drug Screen. Data for the mlh1 rad18 strain (AID 175); details: S. cerevisiae mlh1 rad18 strain growth inhibition, hits give high values
Summary of the method: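 Yeast w/ defined DNA-repair lesions; compound exposure; growth vs vehicle controls → % inhibition.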

[7] = at 5.0 µM (retest, dose inferred, filed as 0.5)
[8] = at 50.0 µM (retest, dose inferred, filed as 5.0)

Measured: growth inhibition

CCCCCCCCCCC(C(=O)OCCCC)P(=O)(OCCCC)OCCCC (stereo not drawn)
inactive: [1]; [7] 11% | [1]; at 50.0 µM 36.4% | [2]; [7] 9% | [3]; [7] 8% | [3]; at 50.0 µM 30.8% | [4]; [7] 13% | [5]; [7] 4% | [5]; at 50.0 µM 21.1% | [6]; [7] 6% | [6]; at 50.0 µM 59.3%
active: [1]; [8] 95% | [2]; [8] 95% | [2]; at 50.0 µM 73.2% | [3]; [8] 86% | [4]; [8] 96% | [4]; at 50.0 µM 81.2% | [5]; [8] 95% | [6]; [8] 94%

Nc1ccc(O)c(=O)cc1
inactive: [1]; [7] -1% | [1]; [8] 1% | [1]; at 50.0 µM 50.2% | [2]; [7] -40% | [2]; [8] 11% | [2]; at 50.0 µM 45.1% | [3]; [7] 0% | [3]; [8] 18% | [3]; at 50.0 µM 62.2% | [4]; [7] -2% | [4]; [8] 0% | [4]; at 50.0 µM 25.1% | [5]; [7] -8% | [5]; [8] 4% | [6]; [7] -2% | [6]; [8] 15% | [6]; at 50.0 µM 59.9%
active: [5]; at 50.0 µM 76.6%

O=C(CC(=O)c1ccc(O)cc1)c1ccccc1
active: [5]; [8] 89% | [6]; [8] 86%
inactive: [1]; [7] -1% | [1]; [8] 50% | [1]; at 50.0 µM 60.8% | [2]; [7] -13% | [2]; [8] 52% | [2]; at 50.0 µM 1.2% | [3]; [7] -1% | [3]; [8] 66% | [3]; at 50.0 µM 21.2% | [4]; [7] -1% | [4]; [8] 62% | [4]; at 50.0 µM 4.5% | [5]; [7] -6% | [5]; at 50.0 µM 48.7% | [6]; [7] 3% | [6]; at 50.0 µM 58%

CCCCCCCCCCCCCCCCNC(C)c1ccccc1 (stereo not drawn)
active: [1]; at 50.0 µM 98.1% | [2]; at 50.0 µM 98.7% | [4]; at 50.0 µM 97.5% | [5]; at 50.0 µM 99% | [6]; at 50.0 µM 98.3%
inactive: [1]; [7] 0% | [1]; [8] -3% | [2]; [7] -1% | [2]; [8] 9% | [4]; [7] -9% | [4]; [8] -4% | [5]; [7] -6% | [5]; [8] -6% | [6]; [7] -2% | [6]; [8] 9%

CCOC(=O)C1=C(c2ccccc2)c2ccccc2OC1C(=O)O (stereo not drawn)
active: [6]; [8] 78%
inactive: [1]; [7] 8% | [1]; [8] 38% | [1]; at 50.0 µM 26.5% | [2]; [7] 22% | [2]; [8] 60% | [2]; at 50.0 µM 14.8% | [3]; [7] 16% | [3]; [8] 64% | [3]; at 50.0 µM 19.5% | [4]; [7] 2% | [4]; [8] 38% | [4]; at 50.0 µM 59.9% | [5]; [7] 16% | [5]; [8] 29% | [5]; at 50.0 µM 32.5% | [6]; [7] 34% | [6]; at 50.0 µM 55.8%

CCN(CC)c1c(C(=O)/C=C/c2ccc(Cl)cc2)c(-c2ccccc2)nn(C)c1=O
inactive: [1]; [7] 18% | [2]; [7] 15% | [3]; [7] 14% | [4]; [7] 7% | [5]; [7] 8% | [6]; [7] 24%
active: [1]; [8] 85% | [1]; at 50.0 µM 82.5% | [2]; [8] 91% | [2]; at 50.0 µM 85.9% | [3]; [8] 73% | [3]; at 50.0 µM 81% | [4]; [8] 82% | [4]; at 50.0 µM 83.7% | [5]; [8] 92% | [5]; at 50.0 µM 84% | [6]; [8] 92% | [6]; at 50.0 µM 81.8%

CC1c2cc(c3c(c2O)CN([C@@H](C)C2CCCCC2)CO3)C(C)c2cc(c3c(c2O)CN([C@@H](C)C2CCCCC2)CO3)C(C)c2cc(c3c(c2O)CN([C@@H](C)C2CCCCC2)CO3)C(C)c2cc1c1c(c2O)CN([C@@H](C)C2CCCCC2)CO1 (stereo partly drawn)
inactive: [1]; [7] -3% | [1]; [8] -5% | [1]; at 50.0 µM 36.6% | [2]; [7] -1% | [2]; [8] -28% | [2]; at 50.0 µM 2.9% | [3]; [7] -3% | [3]; [8] -10% | [3]; at 50.0 µM 42.9% | [4]; [7] -2% | [4]; [8] -44% | [4]; at 50.0 µM 30.8% | [5]; [7] -1% | [5]; [8] -13% | [5]; at 50.0 µM 69.2% | [6]; [7] -6% | [6]; [8] -16% | [6]; at 50.0 µM 47.3%

CCCCCCC(C)S(=O)(=O)c1ccc(C)cc1 (stereo not drawn)
active: [2]; [8] 83% | [2]; at 50.0 µM 84.7% | [3]; [8] 75%
inactive: [1]; [7] 3% | [1]; [8] 63% | [1]; at 50.0 µM 58.5% | [2]; [7] 14% | [3]; [7] 7% | [3]; at 50.0 µM 59.7% | [4]; [7] 5% | [4]; [8] 13% | [4]; at 50.0 µM 5.1% | [5]; [7] 0% | [5]; [8] 50% | [5]; at 50.0 µM 17.1% | [6]; [7] -3% | [6]; [8] 47% | [6]; at 50.0 µM 51.2%

CN(C)CC(O)c1cc(-c2ccc(Cl)c(Cl)c2)nc2c(Cl)cc(Cl)cc12 (stereo not drawn)
inactive: [1]; [7] 3% | [2]; [7] -3% | [3]; [7] -9% | [4]; [7] -4% | [6]; [7] 1%
active: [1]; [8] 98% | [1]; at 50.0 µM 97.8% | [2]; [8] 99% | [2]; at 50.0 µM 98.5% | [3]; [8] 99% | [3]; at 50.0 µM 98.5% | [4]; [8] 97% | [4]; at 50.0 µM 98.2% | [6]; [8] 98% | [6]; at 50.0 µM 98%

OCc1cc2c([nH]c3ccccc32)c(C(O)CO)n1 (stereo not drawn)
inactive: [1]; [7] -2% | [1]; [8] -6% | [2]; [7] 0% | [2]; [8] -3% | [3]; [7] -2% | [3]; [8] -3% | [4]; [7] 0% | [4]; [8] -1% | [5]; [7] 2% | [5]; [8] -2% | [6]; [7] 1% | [6]; [8] -4% | [6]; at 50.0 µM -68.3%
active: [1]; at 50.0 µM 92.9% | [2]; at 50.0 µM 94.5% | [3]; at 50.0 µM 94.5% | [4]; at 50.0 µM 92.7% | [5]; at 50.0 µM 93.3%

COc1ccc2nc3cc(Cl)ccc3c(NCCCN(Cc3cc(OC)c(OC)c(OC)c3)Cc3cc(OC)c(OC)c(OC)c3)c2c1
inactive: [1]; [7] 45% | [1]; at 50.0 µM 62.4% | [2]; [7] 29% | [2]; [8] 58% | [2]; at 50.0 µM 34.6% | [3]; [7] 38% | [3]; [8] 62% | [3]; at 50.0 µM 45.6% | [4]; [7] 32% | [4]; [8] 43% | [4]; at 50.0 µM 33.4% | [5]; [7] 37% | [5]; at 50.0 µM 56.6% | [6]; [7] 48%
active: [1]; [8] 72% | [5]; [8] 83% | [6]; [8] 80% | [6]; at 50.0 µM 73.5%

O=S(=O)(CC(Br)c1ccccc1)CC(Br)c1ccccc1 (stereo not drawn)
inactive: [1]; [7] -3% | [1]; [8] -1% | [1]; at 50.0 µM 50.2% | [2]; [7] 19% | [2]; [8] 41% | [2]; at 50.0 µM 43% | [3]; [7] -4% | [3]; [8] 0% | [4]; [7] -3% | [4]; [8] 6% | [4]; at 50.0 µM 40% | [6]; [7] -3% | [6]; [8] 13% | [6]; at 50.0 µM 46.6%
active: [3]; at 50.0 µM 80.9%

N#Cc1ccc(C(F)(F)F)cc1[N+](=O)[O-]
inactive: [1]; [7] 47% | [2]; [7] 44% | [3]; [7] 63% | [4]; [7] 20% | [5]; [7] 31% | [6]; [7] 37%
active: [1]; [8] 99% | [1]; at 50.0 µM 99% | [2]; [8] 99% | [2]; at 50.0 µM 99.2% | [3]; [8] 99% | [3]; at 50.0 µM 99.4% | [4]; [8] 99% | [4]; at 50.0 µM 98.8% | [5]; [8] 99% | [5]; at 50.0 µM 99.2% | [6]; [8] 99% | [6]; at 50.0 µM 99.2%

Cc1ccsc1C(=S)Nc1ccc(Cl)c(/C=N/OC(C)C)c1
inactive: [1]; [7] 4% | [1]; [8] 15% | [1]; at 50.0 µM 32% | [2]; [7] 9% | [2]; [8] 14% | [2]; at 50.0 µM 19.9% | [3]; [7] 7% | [3]; [8] 31% | [3]; at 50.0 µM 21.6% | [4]; [7] 2% | [4]; [8] 17% | [4]; at 50.0 µM 44.8% | [6]; [7] 12% | [6]; [8] 14% | [6]; at 50.0 µM 55.2%

CNC(=O)OCCC(OC(=O)NC)C1CCC2C3CC=C4CC(OC(=O)NC)CCC4(C)C3CCC12C (stereo not drawn)
active: [1]; [7] 85% | [1]; [8] 94% | [2]; [8] 94% | [3]; [7] 77% | [3]; [8] 96% | [4]; [7] 72% | [4]; [8] 89% | [5]; [7] 73% | [5]; [8] 94% | [6]; [7] 88% | [6]; [8] 91%
inactive: [1]; at 50.0 µM 6.5% | [2]; [7] 52% | [2]; at 50.0 µM -1.8% | [3]; at 50.0 µM 2.6% | [4]; at 50.0 µM -6.45% | [5]; at 50.0 µM -1.8% | [6]; at 50.0 µM 34.5%
